Source: PubChem BioAssay (Tox21)
Inconclusive results are not listed. Calls of active or inactive are those of the source. The call rests on the fitted dose curve; in most records, active means well fitted activation curve with a large enough effect in the signal ratio in the repeat runs (not every such curve was filed as active); inconclusive means weak or mixed curves; inactive means flat fitted curve, though single readings scatter; the % refers to the signal ratio. Residues, ends and D or L forms follow the SMILES beside them.

test: qHTS assay to identify small molecule agonists of H2AX (AID 1224845); settings: CHO-K1 phospho-H2AX Ser139 HTRF, 3 h; series mostly up to 154 µM
Excerpt: National Center for Advancing Translational Sciences [NCATS]
NIH Chemical Genomics Center [NCGC]
U.S. Environmental Protection Agency [EPA]
National Institutes of Environmental Health Sciences [NIEHS]
National Toxicology Program [NTP]
U.S. Food and Drug Administration [FDA]
HTRF phospho-H2AX (Ser139) assay (Cisbio Bioassays, US) enables the quantitative detection of the histone variant H2AX when phosphorylated on serine 139. When double-stranded DNA breaks, either by ionizing radiation or endogenous physiological processes, H2AX becomes phosphorylated at Ser139. This phospho-Ser139 serves as a sensitive biomarker for the detection of such breaks, localizing the site of DNA repair. So, HTRF phospho-H2AX Ser139 is a pertinent assay to study genome stability, the cell cycle, DNA repair, and it serves as a biomarker for cancer, and to understand aging. Wild type CHO-K1 cells were used to identify the inducers of Phospho-H2AX Ser 139 from the Tox21 10K compound collections.
Tox21 Assay Protocol Summary:
The CHO-K1 cells suspended in culture medium containing 10% FBS were dispensed at 1000 cells/ 3 ul/well in 1536-well white wall/solid bottom plates (Greiner Bio-One North America, NC) using a Multidrop Combi (Thermo Fisher Scientific Inc., Waltham, MA). After the assay plates were incubated at 37C overnight, 23 nl of compounds at 15 concentrations (from 5-48 columns) or positive control (from 1 to 4 columns) were transferred to the assay plates using a Pintool station (Wako, San Diego, CA) into each well resulting in a final DMSO concentration of 0.76%. After 3hr incubation at 37C, 1 uL/well Supplemented Lysis buffer (diluted 100 fold blocking reagent in lysis buffer) (HTRF Phospho-H2A.X (S139) Assay kit from Cisbio US Inc., Bedford, MA) was added using a Flying Reagent Dispenser (FRD) (Aurora Discovery, CA). After 10sec spin at 1000 rpm in a plate centrifuge, the assay plates were incubated at room temperature for 30 min. Then followed by the addition of 1 uL/well detection buffer (containing a mixture of two antibodies, one labeled with cryptate, Anti pH2AX (S139)-K and another labeled with d2, Anti H2AX-d2) using FRD. After incubation at room temperature for 24 hr, the time resolved fluorescence at excitation 320 nm and emissions at 665 nm and 620 nm was measured using an Envision plate reader (PerkinElmer, Waltham, MA).

Question: Which outcome does the source give for `CCCCC1C(=O)N(c2ccccc2)N(c2ccccc2)C1=O` here?
Answer: inactive

Question: Which outcome does the source give for `NC(N)=O` here?
Answer: inactive

Question: Which outcome does the source give for `C1N2CN3CN1CN(C2)C3` here?
Answer: inactive

Question: With `Cc1cn([C@H]2C[C@H](N=[N+]=[N-])[C@@H](CO)O2)c(=O)[nH]c1=O` as the compound, how does the outcome read?
Answer: inactive

Question: Which outcome does the source give for `NC(=O)c1ccccc1O` here?
Answer: inactive

Question: Which outcome does the source give for `O=c1ccc2ccccc2o1` here?
Answer: inactive

Question: For `CCCCC(CC)COC(=O)/C=C/c1ccc(OC)cc1` (stereo not given), which outcome is on record?
Answer: inactive

Question: For `Cc1ccc(C)c(OCCCC(C)(C)C(=O)O)c1`, which outcome is on record?
Answer: inactive

Question: Which outcome does the source give for `Cc1ccc(O)cc1` here?
Answer: inactive

Question: With `CCC1(c2ccccc2)C(=O)NCNC1=O` as the compound, how does the outcome read?
Answer: inactive

Question: With `O=C1NC(=O)c2ccccc21` as the compound, how does the outcome read?
Answer: inactive

Question: Which outcome does the source give for `Nc1ccc(S(=O)(=O)Nc2nccs2)cc1` here?
Answer: inactive

Question: Which outcome does the source give for `COc1c2occc2cc2ccc(=O)oc12` here?
Answer: inactive

Question: For `CC1(C)[C@@H]2CC[C@@]1(C)C(=O)C2`, which outcome is on record?
Answer: inactive

Question: For `NS(=O)(=O)c1cc(C(=O)O)c(NCc2ccco2)cc1Cl`, which outcome is on record?
Answer: inactive

Question: With `O=NO` as the compound, how does the outcome read?
Answer: inactive

Question: With `NC(=O)NC1NC(=O)NC1=O` (stereo not given) as the compound, how does the outcome read?
Answer: inactive

Question: With `CCCNC(=O)NS(=O)(=O)c1ccc(Cl)cc1` as the compound, how does the outcome read?
Answer: inactive

Question: With `Cc1ccc(S(=O)(=O)NC(=O)NN2CCCCCC2)cc1` as the compound, how does the outcome read?
Answer: inactive

Question: Which outcome does the source give for `CC(O)CO` (stereo not given) here?
Answer: inactive

Question: With `C/C=C/c1ccc(OC)cc1` as the compound, how does the outcome read?
Answer: inactive

Question: With `C[C@]12C=CC(=O)C=C1CC[C@@H]1[C@@H]2[C@@H](O)C[C@@]2(C)[C@H]1CC[C@]2(O)C(=O)CO` as the compound, how does the outcome read?
Answer: inactive

Question: With `O=C(c1ccccc1)c1ccccc1` as the compound, how does the outcome read?
Answer: inactive

Question: Which outcome does the source give for `CCCCOC(=O)CC(CC(=O)OCCCC)(OC(C)=O)C(=O)OCCCC` here?
Answer: inactive

Question: With `O=C(O)c1cccc([N+](=O)[O-])c1` as the compound, how does the outcome read?
Answer: inactive

Question: Which outcome does the source give for `CC(O)CN(CCN(CC(C)O)CC(C)O)CC(C)O` (stereo not given) here?
Answer: inactive

Question: With `NC(N)=NC(=O)c1nc(Cl)c(N)nc1N` as the compound, how does the outcome read?
Answer: inactive

Question: Which outcome does the source give for `N=C(N)c1ccc(OCCCCCOc2ccc(C(=N)N)cc2)cc1` here?
Answer: inactive

Question: Which outcome does the source give for `Cc1cc(=O)[nH]c(=S)[nH]1` here?
Answer: inactive

Question: For `COC(=O)[C@H](Cc1ccccc1)NC(=O)[C@@H](N)CC(=O)O` (H-Asp-Phe-OMe), which outcome is on record?
Answer: inactive

Question: For `NC(=O)c1cnccn1`, which outcome is on record?
Answer: inactive

Question: Which outcome does the source give for `O=C(O)CCCCC(=O)O` here?
Answer: inactive

Question: For `CC(=O)Nc1nnc(S(N)(=O)=O)s1`, which outcome is on record?
Answer: inactive

Question: Which outcome does the source give for `NNC(=O)c1ccncc1` here?
Answer: inactive

Question: With `O=C(O)C(=O)O` as the compound, how does the outcome read?
Answer: inactive

Question: With `O=C(C1CCCCC1)N1CC(=O)N2CCc3ccccc3C2C1` (stereo not given) as the compound, how does the outcome read?
Answer: inactive

Question: For `Nc1ccc(S(=O)(=O)c2ccc(N)cc2)cc1`, which outcome is on record?
Answer: inactive

Question: Which outcome does the source give for `Cn1cc[nH]c1=S` here?
Answer: inactive

Question: With `O=S(=O)(O)NC1CCCCC1` as the compound, how does the outcome read?
Answer: inactive

Question: With `CC(=O)OCC(COC(C)=O)OC(C)=O` as the compound, how does the outcome read?
Answer: inactive
